Publication PMC5540273 (PLoS ONE, 2017)

Key:
Conditions in all cases: concentration: 1 μM, replicates: in singlicate; n = 1
PRKD3 = tested on: PRKD3
PRKG1 = tested on: PRKG1
PRKG2 = tested on: PRKG2
PRKR = tested on: T1, PRKR
T1 construct: gene EIF2AK2

PRKX = tested on: PRKX
PRP4 = tested on: PRP4
PYK2 = tested on: T2, PYK2
T2 construct: gene PTK2B

QSK = tested on: QSK
RAF1 = tested on: RAF1
RET = tested on: RET
RIOK1 = tested on: RIOK1
RIOK2 = tested on: RIOK2
RIOK3 = tested on: RIOK3
RIPK1 = tested on: RIPK1
RIPK2 = tested on: RIPK2
RIPK4 = tested on: RIPK4
RIPK5 = tested on: RIPK5
ROCK1 = tested on: ROCK1
ROCK2 = tested on: ROCK2
ROS1 = tested on: ROS1
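Further: KINOMEscan kinase panel screen.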

Structure (SMILES) | %Inh (PRKD3) [%] | %Inh (PRKG1) [%] | %Inh (PRKG2) [%] | %Inh (PRKR) [%] | %Inh (PRKX) [%] | %Inh (PRP4) [%] | %Inh (PYK2) [%] | %Inh (QSK) [%] | %Inh (RAF1) [%] | %Inh (RET) [%] | %Inh (RIOK1) [%] | %Inh (RIOK2) [%] | %Inh (RIOK3) [%] | %Inh (RIPK1) [%] | %Inh (RIPK2) [%] | %Inh (RIPK4) [%] | %Inh (RIPK5) [%] | %Inh (ROCK1) [%] | %Inh (ROCK2) [%] | %Inh (ROS1) [%]
CN(c1ccc(NC(=O)Nc2cc(C(F)(F)F)ccc2F)cc1)c1ccnc(Nc2ccc(S(N)(=O)=O)cc2)n1 [GW809893] | 0 | 16 | 17 | 3 | 0 | 14 | 94.8 | 25 | 88 | 100 | 24 | 2 | 40 | 99.1 | 73 | 26 | 47 | 0 | 24 | 95.9
O=C(Nc1cccc(Oc2ccc3nc(NC(=O)C4CC4)cn3n2)c1)c1ccccc1C(F)(F)F | 0 | 0 | 0 | 8 | 5 | 5 | 6 | 0 | 76 | 99.9 | 64 | 0 | 76 | 15 | 11 | 0 | 0 | 0 | 0 | 0
Cc1cccc(Nc2nc(N[C@H]3CCNC3)ncc2C(N)=O)c1.Cl [GSK2197149] | 75 | 0 | 0 | 22 | 38 | 23 | 49 | 14 | 0 | 30 | 99.8 | 28 | 89 | 0 | 0 | 90.7 | 1 | 67 | 45 | 32
COc1ccc(-c2coc3ccc(-c4nnc(SCc5ccc(OC)c(C(F)(F)F)c5)o4)cc23)cc1 | 0 | 6 | 14 | 0 | 0 | 15 | 0 | 0 | 12 | 0 | 0 | 20 | 9 | 9 | 17 | 12 | 20 | 0 | 23 | 0
c1ccc(-c2cnc3nccnn23)cc1 [AH20685] | 0 | 14 | 0 | 0 | 6 | 6 | 0 | 0 | 7 | 0 | 0 | 0 | 0 | 0 | 0 | 0 | 0 | 0 | 0 | 0
Cc1ccc(F)c(C(=O)Nc2cccc(-c3nn4ccccc4c3-c3ccnc(Nc4cccc(F)c4)n3)c2)c1F [GSK361061] | 32 | 18 | 0 | 0 | 12 | 15 | 0 | 17 | 87 | 96.3 | 23 | 26 | 5 | 2 | 61 | 4 | 0 | 0 | 3 | 21
Cc1occc1-c1ncc(OC[C@@H](N)Cc2c[nH]c3ccccc23)cc1-c1ccc2[nH]nc(C)c2c1.O=C(O)C(F)(F)F [GSK682037] | 95.6 | 57 | 14 | 0 | 56 | 11 | 49 | 11 | 11 | 84 | 95.1 | 6 | 83 | 0 | 12 | 0 | 0 | 74 | 79 | 26
COc1cccc(C2=C(Nc3ccc(Cl)c(C(=O)O)c3)C(=O)NC2=O)c1 [SB-390769] | 0 | 0 | 41 | 9 | 0 | 31 | 0 | 100 | 14 | 11 | 0 | 0 | 5 | 0 | 21 | 7 | 100 | 28 | 12 | 0
C[C@@H]1CC[C@@H](C(=O)Nc2ccccc2)CN1c1cc(-c2ccc3c(N)n[nH]c3c2)nc(N)n1 [GSK2286062] | 0 | 0 | 0 | 2 | 5 | 13 | 3 | 3 | 2 | 6 | 48 | 52 | 20 | 31 | 0 | 0 | 0 | 14 | 35 | 14
Nc1ncc(-c2ccc3nccc(-c4ccncc4)c3c2)cc1S(=O)(=O)N1CCOCC1 [GSK1627798] | 0 | 0 | 0 | 14 | 11 | 3 | 21 | 0 | 0 | 0 | 30 | 39 | 17 | 0 | 1 | 4 | 0 | 0 | 0 | 15
Cc1ccc(C(=O)N2CC[C@@H](O)C2)cc1-n1c(C)cc(OCc2ccc(F)cc2F)c(Br)c1=O | 7 | 6 | 0 | 0 | 0 | 20 | 2 | 0 | 25 | 10 | 12 | 0 | 29 | 0 | 46 | 0 | 0 | 0 | 0 | 0
c1ccc(-c2n[nH]cc2Nc2ccnc3ccccc23)nc1 [GW694077] | 100 | 5 | 0 | 16 | 0 | 89 | 0 | 0 | 7 | 0 | 99.2 | 86 | 100 | 0 | 11 | 96.4 | 85 | 98.2 | 97.8 | 9
COc1cc(Nc2nccc(-c3c(-c4cccc(NC(=O)c5c(F)cccc5F)c4)nn4ncccc34)n2)cc(OC)c1OC [GSK327238] | 0 | 24 | 15 | 22 | 0 | 0 | 72 | 17 | 97.2 | 99.7 | 20 | 5 | 24 | 16 | 99.4 | 4 | 0 | 12 | 14 | 75
Cl.c1ccc(-c2ccc3c(Nc4ccc5[nH]ncc5c4)ccnc3c2)nc1 [GW440137] | 17 | 0 | 0 | 0 | 19 | 66 | 2 | 6 | 15 | 76 | 32 | 11 | 32 | 6 | 75 | 23 | 4 | 10 | 35 | 0
Cc1ccc(S(=O)(=O)Nc2ccc(Nc3nccc(Nc4cccc5[nH]ncc45)n3)cc2)cc1 [GSK581271] | 0 | 0 | 5 | 0 | 6 | 53 | 12 | 6 | 10 | 8 | 78 | 40 | 34 | 5 | 69 | 0 | 0 | 0 | 8 | 25
Cl.NC(=O)c1cccc(Nc2nccc(Nc3ccc(Oc4c(Cl)cccc4Cl)c(Cl)c3)n2)c1 [GW659009] | 21 | 0 | 0 | 0 | 0 | 20 | 0 | 0 | 88 | 0 | 56 | 53 | 51 | 0 | 84 | 0 | 10 | 0 | 10 | 0
O=C(O)C(F)(F)F.O=C(O)C(F)(F)F.O=c1[nH]ccc2nc(N[C@@H]3CCCNC3)nc(Nc3ccc(S(=O)(=O)N4CCOCC4)cc3)c12 [GSK2177277] | 100 | 66 | 96.5 | 86 | 94.6 | 92.9 | 98.9 | 85 | 0 | 99.9 | 100 | 65 | 82 | 0 | 0 | 95.9 | 98.3 | 99.6 | 92.8 | 71
O=C(Nc1cccc(-c2nn3ccccc3c2-c2ccnc(Nc3cccc(F)c3)n2)c1)c1c(F)ccc(F)c1Cl [GSK357952] | 39 | 1 | 1 | 0 | 22 | 8 | 0 | 5 | 79 | 84 | 24 | 51 | 16 | 0 | 35 | 0 | 0 | 3 | 18 | 18
COc1cccc(NC(=O)NC2CCN(c3ccnc(Nc4cc(OC)c(OC)c(OC)c4)n3)C2)c1 (centres unmarked) [GSK1379763] | 0 | 0 | 0 | 6 | 28 | 26 | 4 | 0 | 7 | 16 | 85 | 0 | 82 | 6 | 29 | 49 | 0 | 4 | 9 | 23
